# Assay results reported in PubChem BioAssay.
# Where “and” joins values, the source holds several entries; their conditions need not be identical. Equal values may be shown once. Calls of active or inactive are those of the source.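 The calls were made as follows: active = z-score of at least 1.8 in each of two replicates, scored against plate mean and spread of sample wells; inactive = the rest.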
# Experiment: viability loss with induced miR-34 in A549 – imaging, A549 dox-inducible miR-34, nuclei and caspase counts, primary screen (AID 1347080); also: test concentration not given here
# Details: A549 miR-34 inducible, Hoechst nuclei count, 48 h; measured here: total cells without miR-34 induction
row,Structure (SMILES),cell count
1,NS(=O)(=O)c1nn2cc(-c3ccccc3)nc2s1,4530
2,COc1oc(=O)c2cc(N)ccc2c1Cl,8740
3,CN(N=O)C(=O)N[C@H]1C(O)O[C@H](CO)[C@@H](O)[C@@H]1O (stereo partly drawn),9160
4,N[C@@H](C(=O)O)c1ccc(O)c(C(=O)O)c1,9320
5,O=C(NC1CCN(Cc2ccccc2)CC1)c1ccc(I)cc1,7800
6,CC(=O)N(OCc1ccccc1)[C@@H]1c2cc(C#N)ccc2OC(C)(C)[C@H]1O,9380
7,c1ccc(Oc2nc(NC3CCCCC3)c3[nH]cnc3n2)cc1,8060
8,CCOC(=O)C1CSC(Cc2ccc(OCc3ccc([N+](=O)[O-])cc3)cc2)N1 (stereo not drawn),8940
9,COc1cccc(C=NC=Nc2cccc(OC)c2)c1,9420
10,C[C@@H]1CC2C3CCC4=CC(=O)C=CC4(C)C3(F)[C@@H](O)CC2(C)C1(O)C(=O)CO (stereo partly drawn),8990
11,CCCCCN=c1ccn(Cc2ccccc2)c2ccccc12,1420
12,O=c1[nH]c2cc(Cl)ccc2c(O)c1-c1cccc(Oc2ccccc2)c1,9100
13,N[C@@H](Cc1cc(CP(=O)(O)O)cc(-c2ccccc2Cl)c1)C(=O)O,9670
14,CC(C)c1ccccc1S(=O)(=O)c1cc(N)c2ncccc2c1[N+](=O)[O-],7090
15,CCn1c(=O)[nH]c2ccccc21,9100
16,C[C@@H]1C(=O)OC2[C@H](O)C34[C@H]5C[C@@H](C(C)(C)C)[C@]36[C@@H](OC(=O)[C@@H]6O)O[C@@]4(C(=O)O5)[C@]21O (stereo partly drawn),9140
17,OCCNCCCOc1cccc(Cl)c1Cl,6260 and 3660
18,CCCCC1CCC(c2nc(-c3ccncc3)no2)CC1 (stereo not drawn),5400 and 8570
19,Cc1ccc2c(=O)c3ccccc3n(CCCN)c2c1C,2020
20,N[C@@H](C(=O)O)[C@@H](OCc1ccccc1)C(=O)O (racemic),8700

row,Structure (SMILES),cell count
1,NC(N)=Nc1ccc(Cl)cc1,9100
2,CN1c2cc3c(cc2N=C(c2ccc(C(=O)O)cc2)c2ccccc21)C(C)(C)CCC3(C)C,8280
3,C/C(=N\NC(=O)[C@@H]1C(=O)NC[C@H]1c1ccccc1)c1cccc(Br)c1,9510
4,Cn1cccc1/C=C1\C(=O)NC(=O)c2ccccc21,9300
5,O=C(/C=C/c1ccccc1)NC(NC(=S)Nc1cccc2cccnc12)C(Cl)(Cl)Cl (stereo not drawn),4560
6,CN(Cc1ccccc1)C(=O)[C@H](Cc1ccc2ccccc2c1)NC(=O)[C@@H]1C[C@@H](O)CN1C(=O)c1cn(C)c2ccccc12,6350
7,Nc1nc(Nc2ccccc2)nc2c1ncn2[C@@H]1O[C@H](CO)[C@@H](O)[C@H]1O,10100
8,C[C@@H](CN1CCC(n2c(=O)[nH]c3cc(Cl)ccc32)CC1)NC(=O)c1ccc2ccccc2c1,3560
9,COC(=O)c1sccc1S(=O)(=O)Nc1ccc(Nc2ccccc2)cc1OC,7480
10,c1ccc2cc(C3=NCCN3)ncc2c1,9660
11,COc1ccccc1N1CCN(CCN2C(=O)c3ccccc3C(C)(C)C2=O)CC1,7320
12,CCCCN1CCC(CCC(=O)c2cc(Cl)c(N)cc2OC)CC1,8800
13,N[C@H]1CCN(O)C1=O,8300
14,NC(=NC1C2CC3CC(C2)CC1C3)Nc1ccc(I)cc1 (stereo not drawn),2540
15,Cn1ccc2cc(NC(=O)Nc3cccnc3)ccc21,8540
16,CC(=O)OCCNC(=O)c1cccnc1,10100
17,N[C@H](C(=O)O)c1ccc(C(=O)O)c(O)c1,9520
18,N[C@@H](Cn1ccc(=O)n(Cc2ccccc2C(=O)O)c1=O)C(=O)O,8900
19,NC(C(=O)O)c1cc(O)ccc1Cl (stereo not drawn),9110

# Experiment: galactose survival enhancers in mitochondrial complex I cybrids – cell-based, galactose medium, ATP luminescence, primary screen (AID 1645843);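 also: positive z means more ATP and so rescue of galactose-driven cybrid death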
# Details: complex I mutant cybrid cells, 72 h, stronger effect = higher value
row,Structure (SMILES),z-score
1,NS(=O)(=O)c1nn2cc(-c3ccccc3)nc2s1,-0.585 (inactive)
2,COc1oc(=O)c2cc(N)ccc2c1Cl,-0.37 (inactive)
3,CN(N=O)C(=O)N[C@H]1C(O)O[C@H](CO)[C@@H](O)[C@@H]1O (stereo partly drawn),-0.2 (inactive)
4,N[C@@H](C(=O)O)c1ccc(O)c(C(=O)O)c1,-0.18 (inactive)
5,O=C(NC1CCN(Cc2ccccc2)CC1)c1ccc(I)cc1,-0.755 (inactive)
6,CC(=O)N(OCc1ccccc1)[C@@H]1c2cc(C#N)ccc2OC(C)(C)[C@H]1O,0.705 (inactive)
7,c1ccc(Oc2nc(NC3CCCCC3)c3[nH]cnc3n2)cc1,-0.49 (inactive)
8,CCOC(=O)C1CSC(Cc2ccc(OCc3ccc([N+](=O)[O-])cc3)cc2)N1 (stereo not drawn),-0.58 (inactive)
9,COc1cccc(C=NC=Nc2cccc(OC)c2)c1,-0.08 (inactive)
10,C[C@@H]1CC2C3CCC4=CC(=O)C=CC4(C)C3(F)[C@@H](O)CC2(C)C1(O)C(=O)CO (stereo partly drawn),0.725 (inactive)
11,CCCCCN=c1ccn(Cc2ccccc2)c2ccccc12,-0.705 (inactive)
12,O=c1[nH]c2cc(Cl)ccc2c(O)c1-c1cccc(Oc2ccccc2)c1,0.335 (inactive)
13,N[C@@H](Cc1cc(CP(=O)(O)O)cc(-c2ccccc2Cl)c1)C(=O)O,0.225 (inactive)
14,CC(C)c1ccccc1S(=O)(=O)c1cc(N)c2ncccc2c1[N+](=O)[O-],-0.685 (inactive)
15,CCn1c(=O)[nH]c2ccccc21,-0.455 (inactive)
16,C[C@@H]1C(=O)OC2[C@H](O)C34[C@H]5C[C@@H](C(C)(C)C)[C@]36[C@@H](OC(=O)[C@@H]6O)O[C@@]4(C(=O)O5)[C@]21O (stereo partly drawn),-0.225 (inactive)
17,OCCNCCCOc1cccc(Cl)c1Cl,-0.65 (inactive)
18,CCCCC1CCC(c2nc(-c3ccncc3)no2)CC1 (stereo not drawn),-0.62 (inactive)
19,Cc1ccc2c(=O)c3ccccc3n(CCCN)c2c1C,-0.58 (inactive)
20,N[C@@H](C(=O)O)[C@@H](OCc1ccccc1)C(=O)O (racemic),0.315 (inactive)

row,Structure (SMILES),z-score
1,NC(N)=Nc1ccc(Cl)cc1,-0.49 (inactive)
2,CN1c2cc3c(cc2N=C(c2ccc(C(=O)O)cc2)c2ccccc21)C(C)(C)CCC3(C)C,-0.495 (inactive)
3,C/C(=N\NC(=O)[C@@H]1C(=O)NC[C@H]1c1ccccc1)c1cccc(Br)c1,0.375 (inactive)
4,Cn1cccc1/C=C1\C(=O)NC(=O)c2ccccc21,-0.415 (inactive)
5,O=C(/C=C/c1ccccc1)NC(NC(=S)Nc1cccc2cccnc12)C(Cl)(Cl)Cl (stereo not drawn),-0.47 (inactive)
6,CN(Cc1ccccc1)C(=O)[C@H](Cc1ccc2ccccc2c1)NC(=O)[C@@H]1C[C@@H](O)CN1C(=O)c1cn(C)c2ccccc12,3.41 (active)
7,Nc1nc(Nc2ccccc2)nc2c1ncn2[C@@H]1O[C@H](CO)[C@@H](O)[C@H]1O,-0.09 (inactive)
8,C[C@@H](CN1CCC(n2c(=O)[nH]c3cc(Cl)ccc32)CC1)NC(=O)c1ccc2ccccc2c1,-1.04 (inactive)
9,COC(=O)c1sccc1S(=O)(=O)Nc1ccc(Nc2ccccc2)cc1OC,-0.495 (inactive)
10,c1ccc2cc(C3=NCCN3)ncc2c1,-0.34 (inactive)
11,COc1ccccc1N1CCN(CCN2C(=O)c3ccccc3C(C)(C)C2=O)CC1,-0.455 (inactive)
12,CCCCN1CCC(CCC(=O)c2cc(Cl)c(N)cc2OC)CC1,-0.48 (inactive)
13,N[C@H]1CCN(O)C1=O,-0.005 (inactive)
14,NC(=NC1C2CC3CC(C2)CC1C3)Nc1ccc(I)cc1 (stereo not drawn),-0.39 (inactive)
15,Cn1ccc2cc(NC(=O)Nc3cccnc3)ccc21,0.405 (inactive)
16,CC(=O)OCCNC(=O)c1cccnc1,0.15 (inactive)
17,N[C@H](C(=O)O)c1ccc(C(=O)O)c(O)c1,-0.145 (inactive)
18,N[C@@H](Cn1ccc(=O)n(Cc2ccccc2C(=O)O)c1=O)C(=O)O,0.025 (inactive)
19,NC(C(=O)O)c1cc(O)ccc1Cl (stereo not drawn),4.21 (active)
